These results are taken from PubChem BioAssay (NCATS).

What all share (assay): qHTS profiling for inhibitors of Plasmodium falciparum proliferation (AID 504749); note: nearly all actives have a fitted effect of over 60% in size
Common to all, as to conditions: P. falciparum in erythrocytes, SYBR Green DNA, 72 h; series mostly up to 28.7 µM
Background: qHTS replaces the single test concentration by a dilution series.

Test [1] has as its system CP247. Put shortly: (§1)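 P. falciparum-infected erythrocytes (0.3% parasitemia, 2.5% hematocrit final) were exposed to compounds for 72 h at 37 C in 5% CO2, then lysed with SYBR Green buffer overnight at room temperature; parasite DNA fluorescence was normalized to artemisinin and DMSO controls.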
The test system of test [2] is CP250. Put shortly:
as §1

Test [3] concerns CP252. Put shortly: as §1
For test [4], the system named is CP256. Put shortly: as §1
The test system of test [5] is CP260. Put shortly:
as §1

Test [6] relates to CP262. Put shortly:
as §1

Test [7] concerns CP265. An outline of the steps: as §1
In test [8] the test system is CP266. Put shortly: as §1
Test [9] concerns CP268. Put shortly:
as §1

The subject of test [10] is CP269. Put shortly: as §1
Test [11] relates to CP286. An outline of the steps:
as §1

Test [12] relates to CP291. Put shortly: as §1
The test system of test [13] is CP297. Put shortly:
as §1

Test [14] deals with CP305. Put shortly: as §1
Test [15] relates to CP315. An outline of the steps: as §1
The subject of test [16] is CP325. An outline of the steps: as §1
For test [17], the system named is CP329. Put shortly: as §1
Test [18] relates to CP335. Put shortly:
as §1

The test system of test [19] is DFO2036. An outline of the steps: as §1
Test [20] concerns DIV14. An outline of the steps: as §1

Results filed as inconclusive are left out. Activity calls are given as the source filed them. Calls come from the whole dose curve; as a rule, active = well fitted inhibition curve with a large enough effect; inconclusive = small, poorly fitted or top-dose-only effect; inactive = flat fitted curve, though single readings scatter.
Potency is the fitted concentration of half-maximal effect.

As to `Cc1cc2c(s1)Nc1ccccc1N=C2N1CCN(C)CC1`, the Potency entry in test [1], in test [2], in test [3], in test [4], in [5] and in test [6] was “inactive” in each case. For the same compound, the Potency result in test [7], in test [8], in test [9], in [10], in test [11] and in [12] was “inactive” each time. Besides, the Potency entry in test [13], in [14], in [15], in [16], in test [17] and in [18] was “inactive” each time. Besides, the Potency entry in test [19] and in [20] was “inactive” in each case.
With `CCCCCCCCCCCCCCCCCCCCCCO`, the Potency entry in test [1], in test [2], in test [3], in test [4], in [5] and in test [6] was “inactive” in each case. For the same compound, the Potency result in [7], in [8], in test [9], in test [10], in [11] and in [13] was “inactive” in each case. The Potency entry in test [14], in test [15], in test [16], in test [17], in test [18] and in test [19] was “inactive” throughout. Also, in test [20], the Potency result is “inactive”.
For the compound `Cc1ncc([N+](=O)[O-])n1CC(C)O` (configuration not stated), the Potency result in test [1], in [2], in test [3], in test [4], in test [6] and in test [7] was “inactive” throughout. For the same compound, the Potency result in test [8], in test [9], in test [10], in test [11], in test [12] and in [14] was “inactive” each time. The Potency result in [15], in test [16], in [17], in [18], in test [19] and in [20] was “inactive” throughout.
As for `Nc1cc(C(Cl)=C(Cl)Cl)c(S(N)(=O)=O)cc1S(N)(=O)=O`, the Potency result in test [1], in test [2], in test [3], in test [4], in test [5] and in test [6] was “inactive” throughout. Further, the Potency result in test [7], in test [8], in [9], in [10], in [11] and in [12] was “inactive” in each case. In addition, the Potency result in [13], in [14], in [15], in [16], in test [17] and in test [18] was “inactive” in each case. Moreover, the Potency entry in test [19] and in test [20] was “inactive” in each case.
In the case of `Cc1nc2n(c(=O)c1CCN1CCC(c3noc4cc(F)ccc34)CC1)CCCC2`, the Potency result in [1], in [2], in test [3], in [4], in test [6] and in test [7] was “inactive” throughout. For the same compound, the Potency entry in [8], in test [9], in [10], in [12], in test [13] and in [14] was “inactive” each time. Moreover, the Potency entry in test [15], in test [16], in test [17] and in test [19] was “inactive” in each case.
Consider `CNC[C@@H](O)[C@@H](O)[C@H](O)[C@H](O)CO`, for which the Potency entry in test [1], in [2], in test [3], in test [4], in [5] and in test [6] was “inactive” each time. In addition, the Potency entry in [7], in test [9], in test [10], in [11], in test [12] and in test [13] was “inactive” each time. In addition, the Potency result in [14], in test [15], in test [17], in test [18], in [19] and in test [20] was “inactive” each time.
For `CC1(C)NC(=O)N(c2ccc([N+](=O)[O-])c(C(F)(F)F)c2)C1=O`, the Potency result in [1], in test [2], in [3], in test [4], in [5] and in test [6] was “inactive” each time. The Potency entry in test [7], in [8], in test [9], in [10], in [11] and in test [12] was “inactive” throughout. The Potency result in test [13], in test [14], in test [15], in [16], in test [17] and in [18] was “inactive” throughout. Moreover, the Potency entry in [19] and in test [20] was “inactive” in each case.
`Oc1ccc(OCc2ccccc2)cc1`: the Potency entry in test [1], in test [2], in [3], in test [4], in [5] and in test [7] was “inactive” in each case. The Potency result in test [8], in test [9], in test [10], in [11], in test [12] and in test [13] was “inactive” each time. The Potency result in test [15], in test [16], in test [17], in test [18], in test [19] and in test [20] was “inactive” throughout.
With `COC(=O)C1=C(C)NC(C)=C(C(=O)OCCCN2CCC(c3ccccc3)(c3ccccc3)CC2)C1c1cccc([N+](=O)[O-])c1` (configuration not stated), the Potency in [1] is 6.31 µM (active); in test [2], 7.08 µM (active); in test [3] it was 5.01 µM (active); in [4] it was 7.08 µM (active); in test [5] it was 2.82 µM (active); in test [6], 6.01 µM (active). The Potency is 7.94 µM (active) in test [7]; 9.53 µM (active) in test [8]; 9.53 µM (active) in test [9]; 4.78 µM (active) in test [10]; 2.82 µM (active) in test [11]; 6.75 µM (active) in [12]. Further, the Potency in test [13] was 4.78 µM (active); in test [14], 7.57 µM (active); in [15] it was 9.53 µM (active); in test [16], 6.01 µM (active); in test [17] it was 8.49 µM (active); in test [18], 4.26 µM (active). Also, the Potency in test [19] was 7.94 µM (active); in [20] it was 3.38 µM (active).
In the case of `N=C(N=C(N)N)N1CCOCC1`, the Potency result in [1], in [2], in test [3], in [4], in test [5] and in [6] was “inactive” in each case. The Potency result in test [7], in test [8], in test [9], in [10], in test [11] and in test [12] was “inactive” in each case. The Potency result in [13], in test [14], in test [15], in test [16], in test [18] and in test [19] was “inactive” each time. In test [20], the Potency result was “inactive”.
With `Cc1cccc(C)c1OCC(=O)N[C@@H](Cc1ccccc1)[C@@H](O)C[C@H](Cc1ccccc1)NC(=O)[C@H](C(C)C)N1CCCNC1=O`, the Potency in test [1] was 7.08 µM (active); in test [2] it was 7.08 µM (active); in test [3], 4.47 µM (active); in [4], 11.2 µM (active); in [5] it was 3.98 µM (active); in test [6] it was 9.53 µM (active). Also, the Potency in test [7] was 5.01 µM (active); in test [9], 9.53 µM (active); in test [10], 6.75 µM (active); in [11], 7.08 µM (active); in test [12] it was 13.5 µM (active); in [13], 4.26 µM (active). Moreover, the Potency in [14] was 13.5 µM (active); in test [15] it was 6.75 µM (active); in test [16] it was 13.5 µM (active); in [17] it was 12 µM (active); in test [18] it was 4.78 µM (active); in [19], 3.98 µM (active). In addition, the Potency in test [20] is 1.9 µM (active).
Regarding `O=C(O)c1cccnc1Nc1cccc(C(F)(F)F)c1`, the Potency result in test [1], in [2], in test [3], in test [4], in test [5] and in [6] was “inactive” throughout. Further, the Potency entry in test [7], in test [8], in test [9], in [10], in test [11] and in test [12] was “inactive” throughout. Moreover, the Potency entry in test [13], in [14], in test [15], in test [16], in test [17] and in test [18] was “inactive” each time. Also, the Potency result in test [19] and in test [20] was “inactive” each time.
